TRHR enhancer = allosteric enhancers of human TRH receptor; P34981; TRHR cells, fluo-8 calcium fluorescence, EC20 TRH enhancement; enhancement, % at 2 µM; 0.66% of 360,000 active; AID 493056; in the data active = enhancement above about 30%; note: 0% is about no effect
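Enhancer read-out: after compound pinning and an initial kinetic agonist-mode read, an EC20 of TRH (10 nM final) was injected and fluo-8 calcium signal (Ex 480/Em 530) followed at 1 s/cycle for 100 cycles in TRHR-expressing cells.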
D1 antag = blocks dopamine activation of the human D1 receptor; P21728; HEK293 TREx D1 cells, calcium flux, dopamine EC80; stronger effect = lower value; activity change, negative = inhibition, % at 10 µM; 3.2% of 360,000 active; in the data active = activity change below about -30%; note: % is set by controls: 0 for no effect and ±100 for the full control effect
Target sequence (P21728 whole entry, looked up): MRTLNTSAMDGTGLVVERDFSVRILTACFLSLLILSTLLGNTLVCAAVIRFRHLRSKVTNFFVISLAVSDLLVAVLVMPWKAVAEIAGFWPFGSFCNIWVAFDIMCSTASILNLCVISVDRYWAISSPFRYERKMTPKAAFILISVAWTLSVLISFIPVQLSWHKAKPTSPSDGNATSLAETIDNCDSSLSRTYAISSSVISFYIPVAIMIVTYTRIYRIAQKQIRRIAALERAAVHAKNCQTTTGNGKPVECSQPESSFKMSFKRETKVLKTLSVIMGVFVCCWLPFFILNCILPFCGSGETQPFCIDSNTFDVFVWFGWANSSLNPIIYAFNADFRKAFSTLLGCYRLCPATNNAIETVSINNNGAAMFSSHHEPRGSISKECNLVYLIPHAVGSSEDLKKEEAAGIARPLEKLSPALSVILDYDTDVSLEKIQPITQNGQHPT
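Cells carrying a force-coupled, tetracycline-inducible human D1 receptor report calcium flux. Each well gets a 10 s baseline, compound with 180 s monitoring, then an EC80 dopamine stimulus with a second 180 s kinetic read.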
D1 ag = activates the human D1 dopamine receptor | activation, % at 2 µM | P21728 | AID 504660 | 1% of 360,000 active | HEK293 T-REx D1 cells, calcium flux, agonist mode; note: 0% is about no effect
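Inducible HEK293 T-REx D1 cells, force-coupled to calcium signalling, were plated at 4000 cells/well with tetracycline and held overnight at 30 C. After no-wash calcium dye loading, compound-evoked calcium rise over 180 s flagged agonists.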
TRHR ag = activates the human TRH receptor | TRHR cells, calcium flux fluo-8, FDSS agonist mode | AID 493084 | 0.18% of 360,000 active | activation, % at 2 µM; note: 0% is about no effect
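Read-out: compound-evoked intracellular calcium rise in TRHR cells, fluo-8 dye, kinetic FDSS fluorescence at 1 s/cycle following a 10-cycle baseline. Cells cultured overnight before dye loading (30 min–1.5 h, RT).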
D1 PAM = enhances dopamine response at the human D1 receptor. P21728. potentiation, % at 10 µM. HEK293 TREx D1 cells, calcium flux, dopamine EC20 potentiation. 0.036% of 360,000 active; in the data active = potentiation above about 30%; note: 0% is about no effect
The depositor's hits bear a star; ! = not confirmed by another sample. Rows were chosen to be rich in hits. Some 4.7% of all compounds tested hit in one or more screens of this group. Cut-off read from the data, not from the text of the source, unless noted: active = activation above about 30%; inactive = the rest.

`CC1CCN(C(=O)Cn2cc(SCC(=O)Nc3ccccc3C(F)(F)F)c3ccccc32)CC1` gave TRHR enhancer -2.9, D1 antag 3.9, D1 ag 1.0, TRHR ag 0.0 and D1 PAM 0.1.
`CN(Cc1cccs1)C(=O)/C=C/c1ccccc1[N+](=O)[O-]` gave TRHR enhancer 12.5, D1 antag -41.1*, D1 ag 9.6, TRHR ag -0.1 and D1 PAM -8.2.
`Cc1ccc(S(=O)(=O)Nc2cc(=O)[nH]c(SCc3ccccc3Cl)n2)cc1` gave TRHR enhancer -2.4, D1 antag -31.5*, D1 ag 12.4, TRHR ag 0.7 and D1 PAM -7.8.
`NC(=O)c1cc[n+](CC(=O)NC(=O)Nc2ccccc2)cc1` gave TRHR enhancer -2.2, D1 antag -1.4, D1 ag 2.4, TRHR ag 0.4 and D1 PAM 2.1.
Screening CCOCc1c(C(=O)N2CCN(CCOc3ccc(Cl)cc3)CC2)oc2ccccc12 returned TRHR enhancer -5.2, D1 antag -13.2, D1 ag 6.4, TRHR ag -0.1 and D1 PAM 3.0.
Cc1c(NS(C)(=O)=O)c(=O)n(-c2ccccc2)n1C was read as TRHR enhancer 17.3, D1 antag -6.7, D1 ag 1.1, TRHR ag -0.4 and D1 PAM 5.1.
Screening O=C(COc1ccc(Cl)cc1)NCc1nnc(SCC(=O)NC2CCCCC2)o1 returned TRHR enhancer 3.4, D1 antag -32.5*, D1 ag 20.2, TRHR ag -1.0 and D1 PAM -4.8.
For CCCCN1CCc2nc(Nc3ccc(OC)cc3OC)ncc2C1 the results were TRHR enhancer -0.3, D1 antag 9.8, D1 ag -2.1, TRHR ag -0.3 and D1 PAM -0.1.
Screening COc1cc(/C=C2\SC(=Nc3ccccc3)N(Cc3ccco3)C2=O)ccc1OC(C)C(=O)O (stereo unspecified) returned TRHR enhancer -5.8, D1 antag -12.7, D1 ag 1.7, TRHR ag 0.6 and D1 PAM -4.5.
O=C(Nc1ccc(F)cc1)Nc1csc2c1CCCC2 was read as TRHR enhancer -2.3, D1 antag -32.4*, D1 ag 19.1, TRHR ag 0.5 and D1 PAM -5.9.
`CCOc1cc(C(=O)Nc2ccc(N3CCN(S(C)(=O)=O)CC3)cc2)cc(OCC)c1OCC` gave TRHR enhancer -1.0, D1 antag 11.0, D1 ag 0.8, TRHR ag -0.1 and D1 PAM 5.3.
For Nc1ccc(C(=O)N2CCN(S(=O)(=O)c3ccc(Br)cc3)CC2)cc1[N+](=O)[O-] the results were TRHR enhancer 2.0, D1 antag -48.6*, D1 ag 4.6, TRHR ag 0.4 and D1 PAM -4.2.
CCc1ccc(-c2cn3c(n2)sc2cc(C(=O)NC4CCCCC4)ccc23)cc1 was read as TRHR enhancer 4.1, D1 antag 11.0, D1 ag 0.0, TRHR ag 0.1 and D1 PAM -2.6.
For CC(C)CNc1nc(Oc2ccc(=O)n(C)n2)nc(N2CCOCC2)n1 the results were TRHR enhancer -6.2, D1 antag -43.3*, D1 ag 3.3, TRHR ag -0.7 and D1 PAM -12.3.
COc1ccc(-c2cn3c(n2)sc2cc(C(=O)NCc4cccs4)ccc23)cc1 was read as TRHR enhancer -3.5, D1 antag -2.2, D1 ag 3.7, TRHR ag 0.3 and D1 PAM -1.1.
For COc1ccc(N2C(=O)NC(NS(=O)(=O)c3ccc(NC(C)=O)cc3)(C(F)(F)F)C2=O)cc1 (stereo unspecified) the results were TRHR enhancer -1.8, D1 antag -50.8*!, D1 ag -1.6, TRHR ag -0.3 and D1 PAM -9.5.
Screening COc1ccc(CC(=O)Oc2ccc(C)cc2C)cc1 returned TRHR enhancer -2.3, D1 antag -23.0, D1 ag 12.6, TRHR ag 0.4 and D1 PAM -7.2.
Screening O=C(CCN1C(=O)S/C(=C/c2ccccc2)C1=O)Nc1ccc(C(=O)O)c(O)c1 returned TRHR enhancer -13.4, D1 antag 22.0, D1 ag 55.4*, TRHR ag -0.8 and D1 PAM 18.0.
`CCOc1ccc(NC(=O)CCS(=O)(=O)c2ccc3c(c2)n(C)c(=O)c(=O)n3C)cc1` gave TRHR enhancer -1.2, D1 antag 1.5, D1 ag -0.8, TRHR ag 1.5 and D1 PAM -1.4.
`CCc1ccccc1NC(=O)CSc1nnc(CC)c(CC)n1` gave TRHR enhancer 1.6, D1 antag -1.3, D1 ag 1.1, TRHR ag -0.4 and D1 PAM -0.4.
Screening COc1ccccc1CNC(=O)CC(c1ccc(C)cc1)N1Cc2ccccc2C1=O (stereo unspecified) returned TRHR enhancer 0.6, D1 antag -0.2, D1 ag -0.2, TRHR ag -0.8 and D1 PAM -2.5.
For Cc1ccc(S(=O)(=O)c2cc3cc(C(=O)Nc4ccc(C)cc4C)ccc3oc2=O)cc1 the results were TRHR enhancer 30.7*, D1 antag 4.4, D1 ag 1.6, TRHR ag -0.1 and D1 PAM -1.6.
`O=C(COC(=O)CCNS(=O)(=O)c1ccccc1)NC(=O)c1ccccc1` gave TRHR enhancer 13.7, D1 antag -8.8, D1 ag 1.5, TRHR ag -0.4 and D1 PAM 1.8.
For Cc1ccccc1-n1nnnc1SC(C)C(=O)Nc1ccc(N2CCN(C)CC2)cc1 (stereo unspecified) the results were TRHR enhancer 7.3, D1 antag -67.9*, D1 ag 14.1, TRHR ag 0.3 and D1 PAM -10.5.
O=C(NCCN1CCN(c2ccccc2)CC1)C1CCN(S(=O)(=O)N2CCOCC2)CC1 was read as TRHR enhancer -2.9, D1 antag -10.6, D1 ag 1.7, TRHR ag 0.3 and D1 PAM 3.6.
`Cc1cc(=O)oc2cc(OC(C)C(=O)Nc3nccs3)ccc12` (stereo unspecified) gave TRHR enhancer -7.9, D1 antag -37.0*, D1 ag 3.0, TRHR ag -1.1 and D1 PAM 3.0.
For O=C(O)CC(NNC(=O)c1ccccc1)C(=O)Nc1ccc([N+](=O)[O-])cc1 (stereo unspecified) the results were TRHR enhancer -1.1, D1 antag 19.6, D1 ag 2.7, TRHR ag 0.1 and D1 PAM 0.2.
For COc1cc(CN2CCC(Cc3ccccc3)CC2)c([N+](=O)[O-])cc1OC the results were TRHR enhancer 1.9, D1 antag 14.2, D1 ag 3.4, TRHR ag -0.4 and D1 PAM 1.9.
For Cc1cc(N2CCOCC2)nc2ccc(NC(=O)CCC(=O)N3CCN(c4ccccc4F)CC3)cc12 the results were TRHR enhancer 2.2, D1 antag -42.6*, D1 ag 0.5, TRHR ag 0.4 and D1 PAM 0.4.
COc1ccc(CN(C)c2nc(-c3cccnc3)nc3ccccc23)cc1OC was read as TRHR enhancer -4.4, D1 antag 7.7, D1 ag 1.8, TRHR ag -0.4 and D1 PAM 5.2.

High-throughput results (PubChem BioAssay)
